Screening data (PubChem BioAssay)
Pf growth 48h: P. falciparum growth inhibition at 48 hours (one generation); P. falciparum luciferase growth in erythrocytes, 48 h; Potency, µM (highest dose often 28.7 µM), inactives show at the top dose activity change, negative = inhibition, actives largely listed as inhibitors; 310,000 tested, 5.9% active; AID 504832; further: potency means the concentration at half of the fitted maximal effect; on the % scale 0 is the no-effect control and ±100 the full control effect
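Erythrocytes infected with P. falciparum carrying an integrated firefly luciferase reporter (2% hematocrit, 0.1% parasitemia final) were exposed to compounds in RPMI 1640 with 0.5% Albumax at 37 C, 5% CO2. Growth inhibition was scored as reduced luminescence.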
Sm TGR block: S. mansoni TGR enzyme inhibition. purified TGR, DTNB reduction, TNB absorbance 405 nm. Potency, µM (highest dose often 114 µM), for the others: top-dose activity change, negative = inhibition, usual class: inhibitors. 360,000 tested, 3% active. AID 485364; further: potency means the concentration at half of the fitted maximal effect; on the % scale 0 is the no-effect control and ±100 the full control effect; nearly all actives have a fitted effect of over 60% in size
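Kinetic colorimetric format: TGR-catalysed, NADPH-driven DTNB reduction monitored via TNB absorbance. Enzyme dispensed at 20 nM; compound exposure 15 min at room temperature before reaction start.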
Pf growth 96h: inhibits malaria parasite growth, 96 h | P. falciparum luciferase reporter growth, 96 h | Potency, µM (highest dose often 28.7 µM), for inactives: top-dose activity change, negative = inhibition, hits mostly inhibitors | 320,000 tested, 6.9% active | AID 504834; further: potency means the concentration at half of the fitted maximal effect; on the % scale 0 is the no-effect control and ±100 the full control effect
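Readout is luminescence from an integrated firefly luciferase in P. falciparum. Red cells, 2% hematocrit and 0.05% parasitemia final, were cultured with compound through two parasite generations (96 hours) at 37 C, 5% CO2.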
SARS PLpro yeast: inhibitors of SARS-CoV papain-like protease in yeast; Potency, µM (titrated, usually from 32.9 µM), for inactives: at the top dose activity, positive = growth rescue, actives largely listed as activators; S. cerevisiae expressing SARS-CoV PLpro, growth rescue; 330,000 tested, 0.19% active; AID 485353; calls by dose curve; further: potency means the concentration at half of the fitted maximal effect; 0% is about no effect; nearly all actives have a fitted effect of over 55% in size
HCV inhibitor: blocks hepatitis C virus | Huh7.5.1 HCVcc-Cre infection, luciferase reporter, 44 h | Potency, µM (highest dose often 41.8 µM), inactives show at the top dose activity change, negative = inhibition, most hits filed as inhibitors | 340,000 tested, 3.4% active; further: potency means the concentration at half of the fitted maximal effect; on the % scale 0 is the no-effect control and ±100 the full control effect
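Reporter virus HCVcc-Cre (~0.5 moi) infects cells exposed to compound; seeding density 1,000 cells/well with 4 h settling beforehand. Luminescence, 15 sec read, taken 44 h post-infection following a 15 min RT substrate incubation.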
HCMV antiviral: inhibitors of human cytomegalovirus; activity change, negative = inhibition, % at 57.5 µM; AID 1259415; 410,000 tested, 4.5% active; HFF cells, HCMV-luciferase reporter, 72 h; stronger effect = lower value; in the data active means activity change below about -60%; inconclusive means no clear call, values can overlap the other calls; inactive means above about -39%; further: on the % scale 0 is the no-effect control and ±100 the full control effect
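HFF cells seeded 16 h at 37C, treated with compounds, infected with luciferase-reporter HCMV at MOI 1 PFU/cell; luciferase read at 72 h post infection, normalized to buffer-only and Salinomycin controls.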
* hit, by the source's call; [ ] = dose if it differs, or a comment. Compounds with a hit are over-represented: about 15% of the library has one in this group of screens. Unless noted, the call rests on the fitted dose curve; in most records, active means well fitted curve in the direction sought with a large enough effect; inconclusive means small, poorly fitted or top-dose-only effect, or another doubt; inactive means no such curve, though single readings can be large; an effect the other way counts as inactive or inconclusive.

How did O=[N+]([O-])c1cc2c(cc1/C=N/Nc1nc(N3CCCC3)nc(N3CCCC3)n1)OCO2 do in these assays?
Pf growth 48h: 13.2%; Sm TGR block: 1.0%; Pf growth 96h: 1.4%; SARS PLpro yeast: 12.0%; HCV inhibitor: inconclusive; HCMV antiviral: -22.0

What do the screens show for `COCCn1c(-c2ccc(OC)cc2)cnc1SCC(=O)Nc1cccc2ccccc12`?
Pf growth 48h: inconclusive; Sm TGR block: 11.4%; Pf growth 96h: 1.65µM*; SARS PLpro yeast: -5.0%; HCV inhibitor: -6.4%; HCMV antiviral: 38.5

Results for CC(C)CCCCCCNC(=S)Nc1ccc(S(=O)(=O)N2CCOCC2)cc1 ?
Pf growth 48h: inconclusive; Sm TGR block: -12.8%; Pf growth 96h: inconclusive; SARS PLpro yeast: 17.9%; HCV inhibitor: inconclusive; HCMV antiviral: -84.9*

Results for CN(C)CCNS(=O)(=O)c1ccc(N2CCc3ccccc32)c([N+](=O)[O-])c1 ?
Pf growth 48h: inconclusive; Sm TGR block: -16.9%; Pf growth 96h: inconclusive; SARS PLpro yeast: 7.9%; HCV inhibitor: 10µM*; HCMV antiviral: -13.0

How did CCNC(=O)NC(=O)C(C)OC(=O)c1cccn1C (centres undefined) do in these assays?
Pf growth 48h: 10.4µM*; Sm TGR block: -9.8%; Pf growth 96h: 79.1%; SARS PLpro yeast: 0.1%; HCV inhibitor: 10.7%; HCMV antiviral: 5.7

What do the screens show for `O=C(COC(=O)Cc1ccc(Cl)cc1)NCc1cccs1`?
SARS PLpro yeast: 2.8%; HCV inhibitor: 0.3%; HCMV antiviral: 25.4

What do the screens show for `COc1ccc(NC(=O)C2CCC(CNS(=O)(=O)c3ccc4c(c3)C(C)(C)C(=O)N4C)CC2)cc1` (centres undefined)?
Sm TGR block: -0.5%; HCMV antiviral: 9.0

How did COC(=O)C1=C(c2ccc(OCc3ccccc3)cc2)C[C@@H]2CC[C@H]1N2C(=O)NCc1ccc2c(c1)OCO2 do in these assays?
HCMV antiviral: -38.4

Results for CCOc1ccccc1CNC(=O)c1cc2n(n1)CCCN(Cc1ccc(C)cc1)C2=O ?
Sm TGR block: 9.4%; HCMV antiviral: -15.4

Results for COc1ccc(CCN(C)c2ncnc3sccc23)cc1OC ?
Pf growth 48h: -5.3%; Sm TGR block: -6.0%; Pf growth 96h: 4.1%; SARS PLpro yeast: -9.4%; HCV inhibitor: 10µM*; HCMV antiviral: inconclusive

How did O=C(NC(=S)NCc1ccco1)c1ccccc1 do in these assays?
Pf growth 48h: 3.9%; Sm TGR block: 1.8%; Pf growth 96h: 26.3%; SARS PLpro yeast: -0.4%; HCV inhibitor: 19.2%; HCMV antiviral: -16.9

How did Cc1nn(C)c(C(=O)Nc2ccn(C34CC5CC(CC(C5)C3)C4)n2)c1[N+](=O)[O-] do in these assays?
Pf growth 48h: inconclusive; Sm TGR block: -2.3%; Pf growth 96h: inconclusive; SARS PLpro yeast: 18.9%; HCV inhibitor: 7.9%; HCMV antiviral: -61.9*

What do the screens show for `O=C(Nc1ccc(Oc2ccccc2)cc1)C1CCN(c2ncccn2)CC1`?
Pf growth 48h: 8.5%; Sm TGR block: -22.7%; Pf growth 96h: 14.0%; SARS PLpro yeast: 9.8%; HCV inhibitor: inconclusive; HCMV antiviral: 15.7

How did N#C/C(=C\c1ccc[nH]1)C(=O)Nc1ccccc1[N+](=O)[O-] do in these assays?
Pf growth 48h: 82.9%; Sm TGR block: -24.5%; Pf growth 96h: -11.5%; SARS PLpro yeast: -7.9%; HCV inhibitor: -0.4%; HCMV antiviral: 10.2

What do the screens show for `NS(=O)(=O)c1ccc(NC(=S)Nc2ccn(Cc3cccc4ccccc34)n2)cc1`?
Pf growth 48h: inconclusive; Sm TGR block: -12.4%; Pf growth 96h: 0.0%; SARS PLpro yeast: 4.5%; HCV inhibitor: 10µM*; HCMV antiviral: -79.3*

How did CCOC(=O)C1(Cc2ccccc2)CCCN(Cc2ccncc2)C1 (centres undefined) do in these assays?
Pf growth 48h: 9.28µM*; Sm TGR block: -23.1%; Pf growth 96h: 11.4%; SARS PLpro yeast: 0.4%; HCV inhibitor: 10.0%; HCMV antiviral: 26.2

Results for CC(C)C(C)(C#N)NC(=O)CSc1nnc(-c2ccncc2)n1Cc1ccccc1 (centres undefined) ?
Pf growth 48h: inconclusive; Sm TGR block: -3.5%; Pf growth 96h: 3.7µM*; SARS PLpro yeast: -1.6%; HCV inhibitor: 20.6%; HCMV antiviral: -8.6

Results for Cc1ccc(CCNC(=O)c2cc3c(-c4ccccc4F)nn(C)c3s2)cc1 ?
Sm TGR block: -1.0%; HCMV antiviral: -14.0

What do the screens show for `COc1ccccc1CNC(=O)C[n+]1ccccc1`?
Pf growth 48h: 2.6%; Sm TGR block: -2.3%; SARS PLpro yeast: -1.0%; HCV inhibitor: 1.3%; HCMV antiviral: 39.7

Results for Cc1ccc(S(=O)(=O)c2nnn3c2nc(N2CCOCC2)c2ccccc23)cc1C ?
Pf growth 48h: inconclusive; Sm TGR block: -1.5%; Pf growth 96h: inconclusive; SARS PLpro yeast: -2.2%; HCV inhibitor: 10µM*; HCMV antiviral: 9.0

What do the screens show for `O=C(CN(C(=O)c1csnn1)c1ccc(Cl)cc1)NCCc1ccccc1`?
Pf growth 48h: 13.1µM*; Sm TGR block: 2.7%; Pf growth 96h: inconclusive; SARS PLpro yeast: 25.1%; HCV inhibitor: -2.5%; HCMV antiviral: 14.8

Results for c1ccc(Cn2c(SCCN3CCOCC3)nnc2-c2cccnc2)cc1 ?
Sm TGR block: 72.6%; Pf growth 96h: 10.4µM*; SARS PLpro yeast: -1.5%; HCV inhibitor: -12.1%; HCMV antiviral: 18.6

How did CCOC(=O)C(C)Oc1c(Br)cc(C2NC(=O)NC(C)=C2C(C)=O)cc1OCC (centres undefined) do in these assays?
Sm TGR block: 11.1%; Pf growth 96h: inconclusive; SARS PLpro yeast: 16.3%; HCV inhibitor: 4.3%; HCMV antiviral: 7.8

Results for COc1ccc(OC)c(NC(=O)c2csnn2)c1 ?
Sm TGR block: 1.7%; HCMV antiviral: -22.7

What do the screens show for `CC(=O)Nc1ccc(NC(=O)COc2cccc3ccccc23)cc1`?
HCMV antiviral: 23.2

What do the screens show for `Cc1ccc(C(=O)N2CC3(C(C)C)CN(C(=O)c4ccc(C)cc4)CC(C(C)C)(C2)C3=O)cc1`?
Sm TGR block: -17.6%; Pf growth 96h: 9.28µM*; SARS PLpro yeast: 2.3%; HCV inhibitor: -2.8%; HCMV antiviral: -32.6
